Inconclusive results are not listed. Activity calls are given as the source filed them. The calls were made as follows, unless noted: active = hit-call score of the fitted dose curve at least 0.9, where 1 is the maximum; inactive = score below 0.9.
How the values were obtained:
[1] = ACEA_ER_80hr: ACEA Biosciences xCELLigence Real-Time Cell Analysis on Estrogen Receptor Agonism for Proliferation (AID 2282667; active = hit-call score of the fitted dose curve at least 0.9, where 1 is the maximum); details: T47D proliferation, impedance (xCELLigence), 80 h
In short: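 Cell-growth kinetics were measured by impedance in T47D cells treated continuously with compound (top 100 uM final, 1:4 steps, 8 points). Activity at 80 h was scored as signal gain over the DMSO baseline.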

[2] = APR_HepG2_CellCycleArrest_24hr: Apredica 24-hour HepG2 Assay for Cell Cycle Arrest (AID 2282905); details: imaging, actives raise or lower the signal;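 also: cell cycle arrest scored as ratio of 2N to 4N nuclear DNA content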
In short: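 Compounds (0.39 to 200 uM, final DMSO 0.5% v/v) are applied to HepG2 cells for 24 hours; cells are then fixed, permeabilized and nuclei labeled with Hoechst 33342. Automated imaging measures DNA content, and activity is fitted in both directions against DMSO.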

[3] = APR_HepG2_NuclearSize_24hr: Apredica 24-hour HepG2 Assay for Nuclear Size (AID 2282907); details: high-content imaging, actives raise or lower the signal
In short: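 Nuclear size is measured by fluorescence high-content imaging of Hoechst-labelled HepG2 nuclei after 24 hr of treatment (0.39–200 uM, 0.5% DMSO). Cells are fixed in 3.7% formaldehyde before staining, and DMSO serves as the baseline for bidirectional curve fitting.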

[4] = APR_HepG2_CellLoss_24hr: Apredica 24-hour HepG2 Assay for Cell Loss (AID 2282908); details: high-content imaging;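 as to AC50: fit in both directions so a hit may be cell loss or gain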
In short: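 Nuclear count serves as the viability measure: treated cells are fixed, permeabilized and labelled with Hoechst 33342, and six images per well are analysed to identify valid nuclei. Doses span 0.39–200 uM, and activity in either direction is scored against DMSO.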

[5] = APR_HepG2_MicrotubuleCSK_24hr: Apredica 24-hour HepG2 Assay for Microtubule CSK Stabilty (AID 2282909); details: HepG2 microtubule cytoskeleton imaging, actives raise or lower the signal
In short: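 Compounds were applied to HepG2 cells for 24 hours across 0.39–200 uM in duplicate, with final DMSO at 0.5% v/v. Fixed, permeabilized cells were labeled for alpha-tubulin and nuclei, and tubulin fluorescence was quantified by imaging, fitted bidirectionally against DMSO.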

[6] = APR_HepG2_MitoticArrest_24hr: Apredica 24-hour HepG2 Assay for Mitotic Arrest (AID 2282910); details: high-content imaging, actives raise or lower the signal
In short: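 HepG2, 24 hr dosing, 0.39–200 uM, 0.5% DMSO final. Formaldehyde-fixed, Triton-permeabilised, anti-phospho-histone H3 plus Hoechst. ArrayScan imaging at 20x; bidirectional fit vs DMSO baseline.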

[7] = APR_HepG2_MitoMass_24hr: Apredica 24-hour HepG2 Assay for Mitochondrial Mass (AID 2282912); details: high-content imaging, actives raise or lower the signal
In short: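 After 24 hr of treatment at 0.39 to 200 uM, HepG2 cells take up 250 nM MitoTracker Red CMXRos for 30 min and are then fixed with 3.7% formaldehyde. Per-well images are quantified, and any change in either direction is scored against solvent.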

[8] = APR_HepG2_CellCycleArrest_72hr: Apredica 72-hour HepG2 Assay for Cell Cycle Arrest (AID 2282914); details: high-content imaging, actives raise or lower the signal
In short: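 Cell cycle arrest in HepG2 was scored from nuclear DNA content after 72 hr compound treatment (0.39–200 uM). Activity, either gain or loss, was fitted against the DMSO baseline.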

[9] = APR_HepG2_CellLoss_72hr: Apredica 72-hour HepG2 Assay for Cell Loss (AID 2282915); details: high-content imaging
In short: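 HepG2 cells exposed 72 h to compound at 0.39–200 uM (10 concentrations, duplicate) in 0.5% DMSO. Fixed with 3.7% formaldehyde and Hoechst 33342-stained. Imaged at 20x; nuclear count gives cell number, fitted bidirectionally versus DMSO.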

[10] = APR_HepG2_P-H2AX_72hr: Apredica 72-hour HepG2 Assay for H2AX Phosphorylation (AID 2282916); details: imaging, actives raise or lower the signal;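 also: phospho-histone H2A.x immunostain intensity per cell marking DNA damage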
In short: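 Human hepatoma HepG2 cells are dosed across ten concentrations (0.39 to 200 uM, 0.5% v/v DMSO) and incubated 72 hr. Phospho-histone H2A.x is then detected by antibody staining alongside c-Jun and Hoechst, and quantified by automated fluorescence imaging.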

[11] = APR_HepG2_MitoMembPot_72hr: Apredica 72-hour HepG2 Assay for Mitochondrial Membrane Potential (AID 2282917); details: imaging, actives raise or lower the signal
In short: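 HepG2 cells dosed 72 hr with compound at 0.39–200 uM in duplicate, 0.5% v/v DMSO final. Mitochondria stained with 250 nM MitoTracker Red CMXRos for 30 min before formaldehyde fixation, imaged by high-content fluorescence; bidirectional fit versus DMSO.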

[12] = APR_HepG2_MitoticArrest_72hr: Apredica 72-hour HepG2 Assay for Mitotic Arrest (AID 2282918); details: high-content imaging, actives raise or lower the signal
In short: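 Mitotic arrest in HepG2 is scored from phospho-histone H3 staining after 72 hr dosing across 0.39–200 uM, with DMSO at 0.5% v/v. Nuclei are identified by Hoechst 33342 and fluorescence intensity is quantified per cell.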

[13] = APR_HepG2_StressKinase_72hr: Apredica 72-hour HepG2 Assay for Stress Kinase (AID 2282921); details: HepG2 stress kinase (phospho-c-Jun) imaging, actives raise or lower the signal
In short: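 After a 72 h compound treatment spanning 0.39 to 200 uM, formaldehyde-fixed cells are labelled for phosphorylated c-Jun and nuclei, imaged by automated fluorescence microscopy, and activity is fitted in both directions relative to DMSO controls.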

[14] = APR_HepG2_p53Act_72hr: Apredica 72-hour HepG2 Assay for p53 Activation (AID 2282923); details: high-content imaging, actives raise or lower the signal;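 also: average cellular p53 protein immunofluorescence intensity in HepG2 cells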
In short: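 Imaging-based endpoint: after 72 hr compound exposure (up to 200 uM, 0.5% DMSO), fixed and permeabilized monolayers were labelled with anti-p53 antibody and imaged; signal change in either direction was fitted relative to DMSO controls.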

[15] = APR_HepG2_MitoMass_72hr: Apredica 72-hour HepG2 Assay for Mitochondrial Mass (AID 2282924); details: high-content imaging, actives raise or lower the signal;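 also: MitoTracker Red CMXRos stain intensity per cell imaged as mitochondrial mass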
In short: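 Read-out: MitoTracker Red fluorescence intensity from automated imaging (20x, six fields per well) in human HepG2 liver cells. Dosing ran 72 hr, 0.39–200 uM, 0.5% DMSO; bidirectional curve fitting versus DMSO baseline.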

[16] = APR_HepG2_NuclearSize_72hr: Apredica 72-hour HepG2 Assay for Nuclear Size (AID 2282925); details: high-content imaging, actives raise or lower the signal
In short: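 Read-out: nuclear diameter from Hoechst 33342 images (ArrayScan, 20x, six fields/well), via cell-cycle image analysis. HepG2 were dosed 0.39–200 uM for 72 hr in 0.5% DMSO. Bidirectional fit relative to DMSO.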

[17] = ATG_CRE_CIS: Attagene CIS-FACTORIAL HepG2 Assay for human cAMP Responsive Element (CRE) binding protein 3 (AID 2282926); details: HepG2 CRE cis-reporter, Attagene multiplexed mRNA; actives raise or lower the signal
In short: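 Cells carrying cis-regulated reporter constructs respond through their own endogenous factors. After 24 h treatment, RNA is reverse-transcribed, amplified, labelled and sized by capillary electrophoresis; up- and down-regulation are both scored against vehicle.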

[18] = APR_HepG2_P-H2AX_24hr: Apredica 24-hour HepG2 Assay for H2AX Phosphorylation (AID 2282920); details: high-content imaging, actives raise or lower the signal
In short: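 Signal comes from a FITC-labeled secondary detecting phospho-histone H2A.x in fixed HepG2 cells, quantified by automated imaging at 20x. Dosing ran 24 hr across 0.39–200 uM with 0.5% v/v DMSO.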

[19] = APR_HepG2_MitoMembPot_24hr: Apredica 24-hour HepG2 Assay for Mitochondrial Membrane Potential (AID 2282911); details: imaging, actives raise or lower the signal
In short: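 Human hepatoma HepG2 cultures received ten compound concentrations up to 200 uM for 24 hr. Membrane-potential dye signal, captured by automated fluorescence microscopy, was scored for gain or loss against DMSO controls.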

[20] = APR_HepG2_StressKinase_24hr: Apredica 24-hour HepG2 Assay for Stress Kinase (AID 2282922); details: HepG2 stress kinase (phospho-c-Jun) imaging, actives raise or lower the signal
In short: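 Read-out: phospho-c-Jun immunofluorescence (Cy3 secondary) quantified by high-content imaging at 20x, nuclei defined by Hoechst 33342. Human HepG2 liver cells dosed 24 hr, 0.39–200 uM, DMSO 0.5% v/v; gain or loss of signal fitted relative to DMSO.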

Measured: AC50

CCOS(=O)(=O)OCC
inactive: [1] | [2] | [3] | [4] | [5] | [6] | [7] | [8] | [9] | [10] | [11] | [12] | [13] | [14] | [15] | [16] | [17]

O=P(Oc1ccccc1)(Oc1ccccc1)Oc1ccccc1
active: [2] 83.5 µM | [4] 63.2 µM | [5] 83 µM | [6] 67.5 µM | [8] 75.5 µM | [9] 63.2 µM | [10] 66.4 µM | [12] 62 µM | [18] 70.9 µM | [14] 68.3 µM
inactive: [1] | [3] | [7] | [11] | [13] | [15] | [16] | [17]

CCCCCCCc1ccc(O)cc1
inactive: [2] | [3] | [4] | [5] | [6] | [7] | [8] | [9] | [10] | [11] | [12] | [13] | [15] | [16] | [17]
active: [1] 0.402 µM

Nc1ccc(Cl)cc1
inactive: [1] | [2] | [3] | [4] | [5] | [6] | [7] | [8] | [9] | [10] | [11] | [12] | [13] | [14] | [15] | [16] | [17]

CCC1(c2ccccc2)C(=O)N=C(O)NC1=O (stereo unspecified)
inactive: [1] | [2] | [3] | [4] | [5] | [6] | [7] | [8] | [9] | [10] | [11] | [12] | [13] | [14] | [15] | [16] | [17]

O=[N+]([O-])c1ccc(Cl)c(Cl)c1
inactive: [1] | [2] | [3] | [4] | [5] | [6] | [7] | [8] | [9] | [10] | [11] | [12] | [13] | [15] | [16] | [17]

CCC(C)(C)c1ccc(O)cc1
inactive: [2] | [3] | [5] | [7] | [10] | [13] | [16] | [17]
active: [1] 2.14 µM | [4] 109 µM | [6] 107 µM | [19] 100 µM | [8] 108 µM | [9] 108 µM | [11] 56.4 µM | [12] 121 µM | [14] 105 µM | [15] 88 µM

Cc1cccc(N)c1
inactive: [1] | [2] | [3] | [4] | [5] | [6] | [7] | [8] | [9] | [10] | [11] | [12] | [13] | [14] | [15] | [16] | [17]

CCCCN(CCCC)SN(C)C(=O)Oc1cccc2c1OC(C)(C)C2
active: [2] 48.4 µM | [4] 98 µM | [6] 79.2 µM | [7] 92.7 µM | [8] 23.3 µM | [9] 56.8 µM | [10] 59.9 µM | [12] 54.1 µM | [18] 66.8 µM
inactive: [1] | [3] | [5] | [11] | [13] | [15] | [16] | [17]

CC(C)(C)OOC(C)(C)C
inactive: [1] | [2] | [3] | [4] | [5] | [6] | [7] | [8] | [9] | [10] | [11] | [12] | [13] | [14] | [15] | [16] | [17]

CN(C)C(=O)Cl
inactive: [2] | [3] | [4] | [5] | [6] | [7] | [8] | [9] | [10] | [11] | [12] | [13] | [15] | [16] | [17]
active: [1] 38.7 µM

ClC(Cl)(Cl)c1ccccc1
inactive: [1] | [2] | [3] | [4] | [5] | [6] | [7] | [8] | [9] | [10] | [11] | [12] | [13] | [20] | [14] | [15] | [16] | [17]

ClC(Cl)c1ccccc1
inactive: [1] | [2] | [3] | [4] | [5] | [6] | [7] | [8] | [9] | [10] | [11] | [12] | [13] | [15] | [16] | [17]

CCCCc1ccccc1
inactive: [1] | [2] | [3] | [4] | [5] | [6] | [7] | [8] | [9] | [10] | [11] | [12] | [13] | [15] | [16] | [17]
